# Values without a mark were called inactive. Activity calls are given as the source filed them. Rule as the data show it: active = fold change permeability below about 0.7 or above about 1.3; inactive = in between.
# Experiment: compounds altering in vitro BBB leakiness – cell-based, FITC-avidin fluorescence, HTS, primary screen (AID 1963498); also: test concentration not given here
# Conditions: brain endothelial barrier, actives lie on both sides
row,Compound,fold change permeability
1,CCCN(CCC)C(=O)C(CCC(=O)O)NC(=O)c1ccccc1 (centres undefined),0.7 (active)
2,CC(N)(C(=O)O)c1ccc(C(=O)O)cc1 (centres undefined),0.9
3,CCN(Cc1cccnc1)C(=O)CN(c1ccc(OC)nc1)S(=O)(=O)c1ccccc1C,1.9 (active)
4,CN(C)CCC=C1c2ccccc2CCc2ccccc21,1.1
5,O=C(S)S,1.4 (active)
6,CC(C)(Oc1ccc(CCNC(=O)c2ccc(Cl)cc2)cc1)C(=O)O,0.9
7,NC[C@@H]1O[C@H](c2ccccc2)Cc2c1ccc(O)c2O,1.3 (active)
8,Cc1ccc(S(=O)(=O)/C=C/C#N)cc1,1.1
9,N#Cc1c(N2C[C@@H]3NCCO[C@H]3C2)c(F)cc2c(=O)c(C(=O)O)cn(C3CC3)c12,0.9
10,Cc1ccccc1N1CCN(CCc2nnc3n2CCCC3)CC1,0.9
11,NC(=O)c1ccccc1,1.2
12,CCCCCC[C@@H]([C@@H](C)O)n1cnc2c(N)ncnc21,0.7 (active)
13,O=c1[nH]cc(F)c(=O)[nH]1,0.8
14,CCCC(C)NC(=O)c1ccc(Cl)c(Cl)c1 (centres undefined),1.2
15,Cc1cn[nH]c1,0.8
16,O=C1NC(=O)C(Cc2ccc3cc(OCc4ccccc4F)ccc3c2)S1 (centres undefined),1.3 (active)
17,CCNC(=O)[C@H]1O[C@@H](n2cnc3c(N)nc(NCCc4ccc(CCC(=O)O)cc4)nc32)C(O)[C@H]1O (some centres undefined),1.1
18,CC(=O)N=c1sc(S(N)(=O)=O)nn1C,1.4 (active)
19,CCOC(=O)C1=C(C)NC(C)=C(C(=O)OC)C1c1cccc([N+](=O)[O-])c1 (centres undefined),0.8
20,O=C(O)CNC(=O)C(CS)Cc1ccccc1 (centres undefined),0.6 (active)

row,Compound,fold change permeability
1,Cn1c(CNc2ccc(C(=N)N)cc2)nc2cc(C(=O)N(CCC(=O)O)c3ccccn3)ccc21,1.1
2,C=C1CCN([C@H](C)[C@](O)(Cn2cncn2)c2ccc(F)cc2F)CC1,1.4 (active)
3,CN1Cc2sccc2C(c2ccc(O)c(O)c2)C1 (centres undefined),1
4,COC(=O)C1=C(C)NC(C)=C(C(=O)OC(C)(C)CN(C)CCC(c2ccccc2)c2ccccc2)C1c1cccc([N+](=O)[O-])c1 (centres undefined),1.1
5,COc1ccc(CCn2nnnc2C2(c3ccc(C)cc3)CC2)cc1,1.6 (active)
6,CC(C)CN(C[C@@H](O)[C@H](Cc1ccccc1)NC(=O)O[C@H]1CO[C@H]2OCC[C@H]21)S(=O)(=O)c1ccc(N)cc1,1.4 (active)
7,O=C1c2c(O)cc(O)cc2O[C@H](c2ccc(O)c(O)c2)[C@H]1O,1
8,O=c1[nH]c2cc(C(F)(F)F)ccc2n1-c1cc(C(F)(F)F)ccc1O,1.3 (active)
9,CC(C)C(=O)Nc1ccc([N+](=O)[O-])c(C(F)(F)F)c1,1.2
10,CCN(CC)CCn1c(=O)c(Cc2ccc(OC)cc2)nc2ccccc21,0.7 (active)
11,C[C@H](CS)C(=O)N1CCC[C@H]1C(=O)O,1
12,O=C(c1ccoc1)N1CCN(c2cc(-c3ccco3)nc3cc(-c4ccccc4)nn23)CC1,1.2
13,Cc1cc(C)cc(NC(=O)CN(c2cc([N+](=O)[O-])ccc2C)S(C)(=O)=O)c1,1.5 (active)
14,CC1CCN(CC[C@H]2CCCN2S(=O)(=O)c2cccc(O)c2)CC1,0.7 (active)
15,CC(=O)[C@H]1CCC2C3CC=C4C[C@@H](OS(=O)(=O)O)CC[C@]4(C)C3CC[C@@]21C (some centres undefined),1
16,NC(CCCP(=O)(O)O)C(=O)O (centres undefined),0.9
17,CC(=O)N[C@@H](CS)C(=O)O,1.1
18,CCCc1c(OCCCOc2ccc(OCC(=O)O)cc2)ccc(C(C)=O)c1O,1.3 (active)
19,Oc1ccc(/C=C/c2cc(O)cc(O)c2)cc1,1.7 (active)

# From PubChem BioAssay
